# Laboratory results reported in PubChem BioAssay (EPA / NIEHS).
# The source made the active and inactive calls. The calls were made as follows: active = hit-call score of the fitted dose curve at least 0.9, where 1 is the maximum; inactive = score below 0.9.
# Assay: CCTE_Padilla_ZF_Score.Craniofacial: CCTE's 144 Hour Post-fertilization zebrafish Assay Score for Craniofacial Malformation, Padilla Lab (AID 2284405)
# In short: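 Wild-type zebrafish embryos (with chorions), one per well in 10% Hanks', were dosed at 6–8 hpf in sealed plates and kept at 26C. They were rinsed at 5 dpf. At 6 dpf two blinded assessors scored craniofacial malformations by brightfield stereomicroscopy.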
SMILES,AC50,outcome
O=C(O)C(F)(F)C(F)(F)C(F)(F)C(F)(F)C(F)(F)C(F)(F)C(F)(F)C(F)(F)C(F)(F)C(F)(F)F,2410 nM (active),–
O=C(O)CCC(F)(C(F)(F)F)C(F)(F)F,–,inactive
O=C(O)C(F)(F)C(F)(F)C(F)(F)C(F)(F)C(F)(F)C(F)(F)F,–,inactive

# Assay: CCTE_Padilla_ZF_Score.Edema: CCTE's 144 Hour Post-fertilization zebrafish Assay Score for Edema Malformation, Padilla Lab (AID 2284406)
# In short: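 Wild-type zebrafish embryos, one per well in Hanks' solution, dosed at 6-8 hpf, sealed and reared at 26C on a 14:10 h cycle; rinsed on 5 dpf. At 6 dpf, blinded assessors scored edema by stereomicroscopy.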
SMILES,AC50,outcome
O=C(O)C(F)(F)C(F)(F)C(F)(F)C(F)(F)C(F)(F)C(F)(F)C(F)(F)C(F)(F)C(F)(F)C(F)(F)F,2400 nM (active),–
O=C(O)CCC(F)(C(F)(F)F)C(F)(F)F,–,inactive
O=C(O)C(F)(F)C(F)(F)C(F)(F)C(F)(F)C(F)(F)C(F)(F)F,–,inactive

# Assay: CCTE_Padilla_ZF_Score.Spine: CCTE's 144 Hour Post-fertilization zebrafish Assay Score for Spine Malformation, Padilla Lab (AID 2284407)
# In short: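 Wild-type zebrafish embryos, one per well in Hanks' solution, dosed at 6–8 hpf in sealed plates at 26C, 14:10 h light:dark; rinsed at 5 dpf. Two blinded assessors scored spinal defects by stereomicroscopy at 6 dpf; fitted versus DMSO.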
row,SMILES,outcome
1,O=C(O)C(F)(F)C(F)(F)C(F)(F)C(F)(F)C(F)(F)C(F)(F)C(F)(F)C(F)(F)C(F)(F)C(F)(F)F,inactive
2,O=C(O)CCC(F)(C(F)(F)F)C(F)(F)F,inactive
3,O=C(O)C(F)(F)C(F)(F)C(F)(F)C(F)(F)C(F)(F)C(F)(F)F,inactive

# Assay: CCTE_Padilla_ZF_Score.Swim_bladder: CCTE's 144 Hour Post-fertilization zebrafish Assay Score for Swim Bladder Malformation, Padilla Lab (AID 2284408)
# In short: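 Wild-type zebrafish embryos, one per well in 10% Hanks', dosed at 6–8 hpf, sealed, reared at 26C and rinsed at 5 dpf. Blinded assessors scored uninflated swim bladder by stereomicroscopy at 6 dpf, relative to DMSO.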
SMILES,AC50,outcome
O=C(O)C(F)(F)C(F)(F)C(F)(F)C(F)(F)C(F)(F)C(F)(F)C(F)(F)C(F)(F)C(F)(F)C(F)(F)F,2410 nM (active),–
O=C(O)CCC(F)(C(F)(F)F)C(F)(F)F,–,inactive
O=C(O)C(F)(F)C(F)(F)C(F)(F)C(F)(F)C(F)(F)C(F)(F)F,–,inactive

# Assay: CCTE_Padilla_ZF_Score.Position: CCTE's 144 Hour Post-fertilization zebrafish Assay Score for Position, Padilla Lab (AID 2284409)
# Procedure: (§1) CCTE_Padilla_ZF_Phenotype_Score is a whole embryo, multiplexed assay using zebrafish ova exposed for 144 hours post fertilization on a 96-well plate.CCTE_Padilla_ZF_Score.Position is one of one assay component(s) measured or calculated from the CCTE_Padilla_ZF_Phenotype_Score assay. It is designed to make measurements of zebrafish development as detected with brightfield microscopy of developing zebrafish embryos.Data from the assay component CCTE_Padilla_ZF_Score.Position was analyzed into 1 assay endpoints. This assay endpoint, CCTE_Padilla_ZF_Score.Position, was analyzed in the positive analysis fitting direction relative to DMSO as the negative control and baseline of activity. Using a type of viability reporter, gain-of-signal activity can be used to understand changes in developmentals as they relate to the whole embryo. To generalize the intended target to other relatable targets, this assay endpoint is annotated to the zebrafish development intended target family, where the subfamily is embryonic mobility.
# (§2) Zebrafish husbandry: Wild type adult zebrafish (Danio rerio; undefined outbred stock obtained from Aquatic Research Organisms, Hampton, NH, 03842) were housed in an AAALAC-approved animal facility at 28C with a 14:10 h light: dark cycle (lights on at 08:30 h). Adult fish (2-3 females per male; density = 15-20 adults per tank) were kept in one of several 9-liter (L) flow-through colony tanks (Aquaneering Inc., San Diego, CA). All adults in a colony tank were placed in a 2 L (static) breeding tank (Aquatic Habitats, Apopka, FL) one hour prior to light onset. Typically, adults from two to three colony tanks were mated on the same day. Two hours after light onset the adults were returned to the colony tank. […]
row,SMILES,outcome
1,O=C(O)C(F)(F)C(F)(F)C(F)(F)C(F)(F)C(F)(F)C(F)(F)C(F)(F)C(F)(F)C(F)(F)C(F)(F)F,inactive
2,O=C(O)CCC(F)(C(F)(F)F)C(F)(F)F,inactive
3,O=C(O)C(F)(F)C(F)(F)C(F)(F)C(F)(F)C(F)(F)C(F)(F)F,inactive

# Assay: CCTE_Padilla_ZF_Score.Living: CCTE's 144 Hour Post-fertilization zebrafish Assay Score for Viability, Padilla Lab (AID 2284410);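 also: larval death at 6 dpf judged by absent heartbeat or coagulation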
# In short: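 Wild-type zebrafish embryos were exposed singly from 6–8 hpf in sealed wells of Hanks' solution at 26C, then rinsed at 5 dpf. At 6 dpf, blinded assessors scored mortality (no heartbeat or coagulation) by stereomicroscopy, fitted against DMSO.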
SMILES,AC50,outcome
O=C(O)C(F)(F)C(F)(F)C(F)(F)C(F)(F)C(F)(F)C(F)(F)C(F)(F)C(F)(F)C(F)(F)C(F)(F)F,50700 nM (active),–
O=C(O)CCC(F)(C(F)(F)F)C(F)(F)F,–,inactive
O=C(O)C(F)(F)C(F)(F)C(F)(F)C(F)(F)C(F)(F)C(F)(F)F,–,inactive

# Assay: CCTE_Padilla_ZF_Score.General: CCTE's 144 Hour Post-fertilization zebrafish Assay Score for General Malformation, Padilla Lab (AID 2284411)
# In short: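 Wild-type zebrafish embryos were plated singly at 6-8 hpf in 10% Hanks' and exposed in sealed wells at 26C until rinsed on 5 dpf. At 6 dpf two blinded assessors scored mortality, hatching and malformations by stereomicroscopy; gain-of-signal versus DMSO.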
SMILES,outcome,AC50
CCOP(=S)(OCC)SCCS(=O)(=O)CC,inactive,–
BrCCBr,inactive,–
NC(=S)Nc1ccccc1,inactive,–
COc1cc(OC)nc(NC(=O)NS(=O)(=O)c2ncccc2C(=O)N(C)C)n1,inactive,–
CC(=O)C(Cl)C(=O)N(C)C (stereo not drawn),inactive,–
Nc1ncc([N+](=O)[O-])s1,inactive,–
O=C(O)C(F)(F)C(F)(F)C(F)(F)C(F)(F)C(F)(F)C(F)(F)C(F)(F)C(F)(F)C(F)(F)C(F)(F)F,–,2510 nM (active)
O=C(O)CCC(F)(C(F)(F)F)C(F)(F)F,inactive,–
CC(C)CCCCCCOC(=O)c1ccccc1C(=O)OCCCCCCC(C)C,inactive,–
Nc1cccc2ccccc12,inactive,–
O=C(O)C(F)(F)C(F)(F)C(F)(F)C(F)(F)C(F)(F)C(F)(F)F,inactive,–
CCOP(=S)(OCC)Oc1ccc(S(C)=O)cc1 (stereo not drawn),inactive,–

# Assay: CCTE_Padilla_ZF_Score.Tail: CCTE's 144 Hour Post-fertilization zebrafish Assay Score for Tail Malformation, Padilla Lab (AID 2284414)
# Procedure: as §1, with “plate.CCTE_Padilla_ZF_Score.Tail” for “plate.CCTE_Padilla_ZF_Score.Position”, “CCTE_Padilla_ZF_Score.Tail” for “CCTE_Padilla_ZF_Score.Position”, “CCTE_Padilla_ZF_Score.Tail,” for “CCTE_Padilla_ZF_Score.Position,”, “lower trunk morphogenesis.” for “embryonic mobility.”
# as §2
row,SMILES,outcome
1,O=C(O)C(F)(F)C(F)(F)C(F)(F)C(F)(F)C(F)(F)C(F)(F)C(F)(F)C(F)(F)C(F)(F)C(F)(F)F,inactive
2,O=C(O)CCC(F)(C(F)(F)F)C(F)(F)F,inactive
3,O=C(O)C(F)(F)C(F)(F)C(F)(F)C(F)(F)C(F)(F)C(F)(F)F,inactive
